Inconclusive results are not listed. Values without a mark were called inactive. Calls of active or inactive are those of the source. Calls come from the whole dose curve; as a rule, active = well fitted inhibition curve with a large enough effect in the repeat runs; inconclusive = weak or mixed curves; inactive = no such curve, though single readings can be large or run the other way.
target: Cytochrome P450 2C9 (Homo sapiens) (UniProt P11712); assay: Cytochrome P450 Family 2 Subfamily C Member 9 (CYP2C9) small molecule antagonists: luciferase reporter qHTS assay (AID 1671198); settings: P450-Glo CYP2C9 enzyme assay, luciferin luminescence; series mostly up to 115 µM; activity change, negative = inhibition: at the top concentration; note: nearly all actives have a fitted effect of over 50% in size
Sequence (P11712 whole entry, looked up): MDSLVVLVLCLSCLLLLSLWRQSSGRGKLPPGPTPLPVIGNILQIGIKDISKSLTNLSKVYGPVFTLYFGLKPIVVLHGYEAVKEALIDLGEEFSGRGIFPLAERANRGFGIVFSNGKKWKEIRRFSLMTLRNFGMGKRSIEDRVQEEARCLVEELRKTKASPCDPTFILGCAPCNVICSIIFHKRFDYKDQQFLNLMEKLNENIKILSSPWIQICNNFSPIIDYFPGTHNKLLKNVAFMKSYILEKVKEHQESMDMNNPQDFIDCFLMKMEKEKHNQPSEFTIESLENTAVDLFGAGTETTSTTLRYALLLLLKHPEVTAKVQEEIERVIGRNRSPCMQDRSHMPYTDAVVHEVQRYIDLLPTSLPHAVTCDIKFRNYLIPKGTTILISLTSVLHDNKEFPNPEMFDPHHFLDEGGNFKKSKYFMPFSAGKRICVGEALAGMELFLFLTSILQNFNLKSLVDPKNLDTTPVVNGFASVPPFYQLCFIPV
Method in brief: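 CYP2C9 activity was measured with a P450-Glo proluciferin substrate. Enzyme–substrate mix was held with compound for 10 min at room temperature, then NADPH regeneration solution was added for 1 h at 37C. Luciferin product was read as luminescence.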
% is set by controls: 0 for no effect and ±100 for the full control effect; potency is the fitted concentration of half-maximal effect.

Structure (SMILES)	activity change, negative = inhibition	Potency
OC[C@H]1O[C@@H](OCCc2ccc(O)cc2)[C@H](O)[C@@H](O)[C@@H]1O	12.3% [at 53 µM]	–
CCOC(=O)NCCOc1ccc(Oc2ccccc2)cc1	–	20 µM (active)
O=[N+]([O-])c1ccc(NCCO)c(OCCO)c1	-18.3%	–
CCOc1ccc(N=Nc2ccc(/C=C/c3ccc(N=Nc4ccc(OCC)cc4)cc3S(=O)(=O)O)c(S(=O)(=O)O)c2)cc1	-9.15%	–
Brc1c2ccccc2c(Br)c2ccccc12	-3.76% [at 10.5 µM]	–
CCCCCCCCCc1ccc(OCCOCCO)cc1	–	10.6 µM (active)
CCOC(=O)COC(=O)c1cc(Oc2ccc(C(F)(F)F)cc2Cl)ccc1[N+](=O)[O-]	–	6.33 µM (active)
CCCCC	-0.902%	–
CC[N+]1(CC)CCC(=C(c2ccccc2)c2ccccc2)C1C (stereo not drawn)	2.18% [at 53 µM]	–
CN1CCN(C(c2ccccc2)c2ccccc2)CC1	0.97% [at 53 µM]	–
C#C[C@]1(O)CC[C@H]2[C@@H]3CCc4cc(OC5CCCC5)ccc4[C@H]3CC[C@@]21C	–	19.5 µM (active)
CCN(CC)c1ccc2c(-c3ccccc3C(=O)O)c3ccc(=[N+](CC)CC)cc-3oc2c1	–	28.3 µM (active)
NCCCN1CCOCC1	-12%	–
CN1C[C@H]2c3ccccc3Oc3ccc(Cl)cc3[C@@H]2C1	-0.82% [at 53 µM]	–
CCN(CC)CCOC(=O)C(Cc1cccc2ccccc12)CC1CCCO1 (stereo not drawn)	-2.25% [at 53 µM]	–
Nc1ccccc1S(=O)(=O)c1ccccc1	64.3%	–
CNCCCCOc1ccccc1Cc1ccccc1	-3.24% [at 53 µM]	–
COc1ccc(C(=O)Nc2nc3ccccc3c(NCc3ccccc3)c2C#N)cc1	–	2 µM (active)

Reference: PubChem BioAssay (Tox21)
